For part of these data: Entries with a potency or affinity are not part of this list.
What was measured:
Parameters in all cases: scale not given: direction of the effect not stated beside the values
[1] = biological target: Protein translocase subunit SecA (Escherichia coli (strain K12)) (UniProt P10408); assay: Assay to Identify E. coli SecA ATPase Inhibitors; type: functional; details: 30 µM
[2] = biological target: T1, Ubiquitin-activating enzyme e1, putative (Leishmania donovani (strain BPK282A1)) (UniProt E9BSI1); assay: Leishmania donovani Ubiquitin Activating Enzyme (LdE1); type: functional; details: 30 µM
T1 sequence (whole entry): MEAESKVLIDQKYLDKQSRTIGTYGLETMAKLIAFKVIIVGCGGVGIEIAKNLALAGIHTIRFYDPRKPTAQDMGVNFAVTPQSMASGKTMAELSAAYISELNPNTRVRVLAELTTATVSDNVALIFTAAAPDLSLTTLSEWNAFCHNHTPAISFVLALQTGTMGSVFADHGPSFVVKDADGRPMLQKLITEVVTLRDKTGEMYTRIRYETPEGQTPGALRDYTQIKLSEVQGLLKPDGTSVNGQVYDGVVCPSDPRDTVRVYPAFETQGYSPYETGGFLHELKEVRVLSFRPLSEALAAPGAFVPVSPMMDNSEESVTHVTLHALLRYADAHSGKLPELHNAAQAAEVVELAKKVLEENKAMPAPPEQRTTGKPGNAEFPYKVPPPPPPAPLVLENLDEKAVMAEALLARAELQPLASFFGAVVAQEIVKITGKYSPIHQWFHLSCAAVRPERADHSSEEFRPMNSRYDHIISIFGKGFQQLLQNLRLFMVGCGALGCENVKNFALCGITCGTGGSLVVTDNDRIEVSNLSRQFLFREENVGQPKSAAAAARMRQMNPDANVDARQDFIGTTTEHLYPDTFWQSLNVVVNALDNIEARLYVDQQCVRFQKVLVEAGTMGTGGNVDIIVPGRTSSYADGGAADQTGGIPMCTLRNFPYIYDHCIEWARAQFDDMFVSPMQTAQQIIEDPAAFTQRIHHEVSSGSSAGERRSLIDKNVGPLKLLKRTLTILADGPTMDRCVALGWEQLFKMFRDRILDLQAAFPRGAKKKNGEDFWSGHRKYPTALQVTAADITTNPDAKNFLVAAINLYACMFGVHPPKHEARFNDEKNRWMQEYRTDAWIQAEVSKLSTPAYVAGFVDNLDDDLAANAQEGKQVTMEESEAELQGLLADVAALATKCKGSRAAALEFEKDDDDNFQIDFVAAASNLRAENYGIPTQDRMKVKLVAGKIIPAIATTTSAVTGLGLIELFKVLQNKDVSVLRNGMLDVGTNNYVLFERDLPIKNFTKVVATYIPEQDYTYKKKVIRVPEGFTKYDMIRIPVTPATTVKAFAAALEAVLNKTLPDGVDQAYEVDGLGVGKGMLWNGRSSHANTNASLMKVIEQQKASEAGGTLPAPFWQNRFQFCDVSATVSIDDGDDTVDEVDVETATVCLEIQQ

[3] = biological target: AMP-activated protein kinase, AMPK (Homo sapiens) (UniProt P54646+O43741+P54619+Q9UGJ0+Q9Y478+Q13131+Q9UGI9); assay: AMP-dependent Kinase enzyme assay. An in vitro enzyme assay that detects ADP turnover that is directly proportional to AMPK activity. This uses naive AMPK that is activated during the assay with MK-8722; type: functional; details: 30 µM
[4] = biological target: Sialic acid-binding Ig-like lectin 9 (Homo sapiens) (UniProt Q9Y336); assay: Hs-Siglec9 ALPHAscreen SOP 20170721; details: 10 µM
[5] = system: Trypanosoma cruzi; assay: Trypanosoma cruzi phosphomannomutase and mannose-1-phosphate guanylyltransferase assay; type: functional; details: 10 µM
[6] = biological target: T2, Arginase-2, mitochondrial (Homo sapiens) (UniProt P78540); assay: in vitro enzyme assay to detect the production of urea directly proportional to the activity of Arginase II; type: functional; details: 33.3 µM; further: in the data most compounds retested in dose-response had high values
T2 sequence (whole entry): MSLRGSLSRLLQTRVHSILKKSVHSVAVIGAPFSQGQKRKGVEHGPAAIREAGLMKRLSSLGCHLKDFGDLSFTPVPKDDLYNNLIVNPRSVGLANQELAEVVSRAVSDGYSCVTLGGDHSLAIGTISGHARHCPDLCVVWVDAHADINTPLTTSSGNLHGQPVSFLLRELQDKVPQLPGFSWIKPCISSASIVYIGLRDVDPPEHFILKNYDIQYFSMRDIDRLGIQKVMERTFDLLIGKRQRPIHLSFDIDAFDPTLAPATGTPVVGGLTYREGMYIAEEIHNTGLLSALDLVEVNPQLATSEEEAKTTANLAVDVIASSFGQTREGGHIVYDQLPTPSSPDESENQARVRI

[7] = biological target: T3, Proteasome subunit beta (Trypanosoma cruzi) (UniProt O96673); assay: Trypanosoma cruzi proteasome chymotrypsin-like activity (TcProtChymo) assay.; further: in the data most compounds retested in dose-response had high values; type: functional; details: 9.37 µM
T3 sequence (whole entry): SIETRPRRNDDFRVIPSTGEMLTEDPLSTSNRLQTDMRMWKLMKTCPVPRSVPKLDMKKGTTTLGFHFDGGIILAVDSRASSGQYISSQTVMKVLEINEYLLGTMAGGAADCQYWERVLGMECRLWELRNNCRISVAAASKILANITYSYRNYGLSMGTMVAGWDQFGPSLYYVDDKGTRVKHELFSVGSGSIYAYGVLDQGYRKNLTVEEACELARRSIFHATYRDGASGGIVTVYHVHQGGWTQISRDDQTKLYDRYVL

[8] = organism: Homo sapiens; assay: To identify inhibition of the IFN signalling (Jak-Stat) pathway via expression of an eGFP reporter gene under the control of an IFN-stimulated response element (ISRE) containing MxA promoter.; type: functional; details: 30 µM
[9] = biological target: T4, Tyrosyl-tRNA synthetase, putative (Trypanosoma cruzi (strain CL Brener)) (UniProt Q4DSP6); assay: Trypanosoma cruzi tyrosyl tRNA synthetase (TcYRS) _High Tyrosine SOP; type: functional; details: 30 µM; further: in the data most compounds retested in dose-response had high values
T4 sequence (whole entry): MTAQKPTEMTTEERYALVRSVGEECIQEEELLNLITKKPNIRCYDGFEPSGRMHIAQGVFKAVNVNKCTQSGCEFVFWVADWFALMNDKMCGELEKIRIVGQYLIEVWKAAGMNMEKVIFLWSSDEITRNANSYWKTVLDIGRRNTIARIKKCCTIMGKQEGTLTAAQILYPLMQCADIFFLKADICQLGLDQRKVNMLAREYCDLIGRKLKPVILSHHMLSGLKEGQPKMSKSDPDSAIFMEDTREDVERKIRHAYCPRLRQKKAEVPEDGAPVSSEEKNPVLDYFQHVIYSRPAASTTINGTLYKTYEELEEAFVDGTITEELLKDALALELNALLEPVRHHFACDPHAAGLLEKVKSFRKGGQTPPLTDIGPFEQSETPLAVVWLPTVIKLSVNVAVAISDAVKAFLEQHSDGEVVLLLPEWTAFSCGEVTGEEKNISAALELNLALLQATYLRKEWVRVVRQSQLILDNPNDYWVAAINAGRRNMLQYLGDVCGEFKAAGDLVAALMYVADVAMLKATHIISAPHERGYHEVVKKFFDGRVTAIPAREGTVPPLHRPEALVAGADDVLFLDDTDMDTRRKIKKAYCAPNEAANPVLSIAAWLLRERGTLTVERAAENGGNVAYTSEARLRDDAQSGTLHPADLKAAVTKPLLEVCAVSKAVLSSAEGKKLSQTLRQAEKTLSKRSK

[10] = biological target: T4, Tyrosyl-tRNA synthetase, putative (Trypanosoma cruzi (strain CL Brener)); assay: Trypanosoma cruzi tyrosyl tRNA synthetase (TcYRS) SOP; type: functional; details: 30 µM
[11] = biological target: Chromo domain-containing protein 1 (Saccharomyces cerevisiae (strain ATCC 204508 / S288c) (Baker's yeast)) (UniProt P32657); assay: ScCHD-1 Enzyme Inhibition Assay; type: functional; details: 30 µM; further: in the data most compounds retested in dose-response had high values
Chain of Chromo domain-containing protein 1 (Saccharomyces cerevisiae (strain ATCC 204508 / S288c) (Baker's yeast)) (P32657 whole entry, the tested form may be a part): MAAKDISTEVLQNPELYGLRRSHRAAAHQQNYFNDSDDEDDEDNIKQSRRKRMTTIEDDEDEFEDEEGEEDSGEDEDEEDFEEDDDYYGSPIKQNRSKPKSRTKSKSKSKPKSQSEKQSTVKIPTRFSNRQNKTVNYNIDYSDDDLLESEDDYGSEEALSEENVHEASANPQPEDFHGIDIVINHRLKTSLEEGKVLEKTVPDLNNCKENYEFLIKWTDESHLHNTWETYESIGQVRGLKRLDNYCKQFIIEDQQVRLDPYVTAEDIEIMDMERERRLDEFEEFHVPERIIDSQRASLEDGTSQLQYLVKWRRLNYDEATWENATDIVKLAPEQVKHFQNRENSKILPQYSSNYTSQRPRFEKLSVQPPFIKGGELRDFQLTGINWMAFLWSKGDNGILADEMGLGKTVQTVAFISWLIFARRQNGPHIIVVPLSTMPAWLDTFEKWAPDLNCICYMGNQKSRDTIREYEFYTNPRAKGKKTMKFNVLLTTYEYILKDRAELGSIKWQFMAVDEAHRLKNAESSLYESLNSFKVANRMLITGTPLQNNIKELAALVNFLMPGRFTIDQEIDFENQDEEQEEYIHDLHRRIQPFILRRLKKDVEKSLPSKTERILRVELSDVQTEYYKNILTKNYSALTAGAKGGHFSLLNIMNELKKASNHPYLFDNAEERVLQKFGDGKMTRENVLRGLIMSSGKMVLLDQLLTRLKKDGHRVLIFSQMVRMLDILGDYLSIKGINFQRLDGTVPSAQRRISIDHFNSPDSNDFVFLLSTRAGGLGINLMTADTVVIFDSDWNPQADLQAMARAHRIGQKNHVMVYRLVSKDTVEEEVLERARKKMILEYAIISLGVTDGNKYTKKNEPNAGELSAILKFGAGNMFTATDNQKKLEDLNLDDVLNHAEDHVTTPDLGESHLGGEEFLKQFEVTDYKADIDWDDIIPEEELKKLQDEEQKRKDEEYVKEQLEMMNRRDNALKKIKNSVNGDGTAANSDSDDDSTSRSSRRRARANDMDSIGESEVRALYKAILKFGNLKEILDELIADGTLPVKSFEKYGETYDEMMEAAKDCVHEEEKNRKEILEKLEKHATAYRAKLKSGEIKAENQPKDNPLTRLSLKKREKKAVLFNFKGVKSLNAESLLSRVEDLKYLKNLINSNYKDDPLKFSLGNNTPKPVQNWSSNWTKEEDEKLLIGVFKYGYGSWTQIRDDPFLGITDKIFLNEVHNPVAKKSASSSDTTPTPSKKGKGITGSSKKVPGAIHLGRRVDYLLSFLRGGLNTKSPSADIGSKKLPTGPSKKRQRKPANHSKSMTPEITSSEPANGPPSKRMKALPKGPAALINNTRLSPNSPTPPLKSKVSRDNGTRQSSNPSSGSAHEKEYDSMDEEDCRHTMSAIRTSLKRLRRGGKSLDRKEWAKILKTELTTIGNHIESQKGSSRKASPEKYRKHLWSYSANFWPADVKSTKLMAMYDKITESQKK

Chain of Sialic acid-binding Ig-like lectin 9 (Homo sapiens) (Q9Y336 whole entry): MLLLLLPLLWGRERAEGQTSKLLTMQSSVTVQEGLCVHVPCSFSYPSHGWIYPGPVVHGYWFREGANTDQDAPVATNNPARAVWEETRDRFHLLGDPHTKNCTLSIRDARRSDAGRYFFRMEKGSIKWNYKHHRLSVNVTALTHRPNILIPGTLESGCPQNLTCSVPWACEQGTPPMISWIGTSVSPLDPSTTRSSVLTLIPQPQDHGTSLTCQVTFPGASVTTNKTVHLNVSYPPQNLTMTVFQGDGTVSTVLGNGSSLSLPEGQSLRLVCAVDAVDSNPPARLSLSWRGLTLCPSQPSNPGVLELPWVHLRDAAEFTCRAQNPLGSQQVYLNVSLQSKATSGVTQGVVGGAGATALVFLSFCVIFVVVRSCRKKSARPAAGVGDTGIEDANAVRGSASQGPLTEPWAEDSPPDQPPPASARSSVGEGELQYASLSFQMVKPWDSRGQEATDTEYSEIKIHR
Chain of Protein translocase subunit SecA (Escherichia coli (strain K12)) (P10408 whole entry): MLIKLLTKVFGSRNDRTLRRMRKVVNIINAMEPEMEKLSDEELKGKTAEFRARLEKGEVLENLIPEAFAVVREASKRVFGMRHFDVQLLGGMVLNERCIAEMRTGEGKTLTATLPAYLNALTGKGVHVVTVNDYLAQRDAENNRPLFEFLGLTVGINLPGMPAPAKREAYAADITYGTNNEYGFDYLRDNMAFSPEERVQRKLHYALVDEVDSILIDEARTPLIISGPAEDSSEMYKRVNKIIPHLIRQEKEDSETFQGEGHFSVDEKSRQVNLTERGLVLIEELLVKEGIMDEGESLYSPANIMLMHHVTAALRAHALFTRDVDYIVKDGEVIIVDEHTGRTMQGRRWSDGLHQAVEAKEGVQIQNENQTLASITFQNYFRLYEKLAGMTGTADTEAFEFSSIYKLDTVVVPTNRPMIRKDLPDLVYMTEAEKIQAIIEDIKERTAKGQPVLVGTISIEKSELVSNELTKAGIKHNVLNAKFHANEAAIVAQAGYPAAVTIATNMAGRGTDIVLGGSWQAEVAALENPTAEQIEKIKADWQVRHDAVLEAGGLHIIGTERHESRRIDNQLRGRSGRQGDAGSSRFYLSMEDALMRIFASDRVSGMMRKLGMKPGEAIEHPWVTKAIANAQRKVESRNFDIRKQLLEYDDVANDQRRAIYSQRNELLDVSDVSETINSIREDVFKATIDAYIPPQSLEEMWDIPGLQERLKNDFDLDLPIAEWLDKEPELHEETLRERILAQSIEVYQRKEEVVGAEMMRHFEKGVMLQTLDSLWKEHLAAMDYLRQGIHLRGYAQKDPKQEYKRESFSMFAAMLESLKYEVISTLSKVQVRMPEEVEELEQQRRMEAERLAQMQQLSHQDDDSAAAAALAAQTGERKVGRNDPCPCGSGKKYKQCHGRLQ

Compound | Percent Effect [1] | Percent Effect [2] | Percent Effect [3] | Percent Effect [4] | Percent Effect [5] | Percent Effect [6] | Percent Effect [7] | Percent Effect [8] | Percent Effect [9] | Percent Effect [10] | Percent Effect [11]
O=C(c1ccncc1)N1C[C@@H]2CC[C@H](C1)N(C(=O)N1CCOCC1)C2 | -0.807% | 2.67% | -4.2% | 3.79% | -4.38% | 4.69% | 15.5% | 10.6% | 6.01% | 13.6% | -5.41%
Cc1csc(CN2CC[C@H]3C[C@H](c4nnc(C)[nH]4)O[C@@H]3C2)n1 | 1.54% | 16.4% | 0.599% | 0.797% | -0.397% | 2.4% | 9.33% | 17.3% | 3.12% | -102% | -5.22%
CN(C)Cc1nc(C(C)(C)NC(=O)C2CC(=O)N(CC3CC3)C2)no1 (stereo unspecified) | -8.14% | 5.41% | 0.168% | 2.33% | -3.44% | 3.14% | -3.77% | 22.2% | 1.98% | 1.22% | 4.96%
COc1ccccc1C(=O)N1CC(Cc2nccc3ccn(C)c23)C1 | -7.05% | 17.6% | 2.79% | 6.36% | 4.15% | -2.09% | 6.4% | 13.2% | 6.45% | 14.3% | -16.6%
CCNC(=O)C1CCN(Cc2csc(-c3ccc(C)o3)n2)CC1 | -0.895% | 11.4% | 2.01% | 2.17% | 2.97% | 1.5% | 14.1% | 27.6% | 7.29% | 20.2% | -26.4%
COc1ccc(C(C(=O)O)N2CCCN(C3CCCC3)CC2)cc1OC (stereo unspecified) | -8.69% | 0% | -2.66% | -4.35% | -3.81% | -2.23% | -0.429% | 16% | -9.68% | -1.24% | -4.58%
Cc1nc(C)n(CC2CCCN2Cc2cscn2)n1 (stereo unspecified) | -4.14% | 2.6% | 3.5% | 10.9% | 2.64% | -0.21% | -0.404% | -14.6% | 5.71% | 11.8% | -13.6%
N#Cc1ccc(OCCN2CCc3c(ncn3C3CC3)C2)cc1 | -3.1% | 23.4% | -12.7% | -6.96% | -1.31% | 0% | 7.26% | -0.819% | 13.6% | 9.76% | -10.1%
CN(C)c1ccc(CN(CCCn2ccnc2)Cc2c[nH]cn2)cc1 | -6.31% | 17.6% | -10.4% | 5.43% | 3.16% | -6.26% | 12.5% | 8.69% | 8.6% | 19.5% | -30.5%
COc1ccc(C(CO)NC(=O)Nc2cccc(C#N)c2)cc1 (stereo unspecified) | -1.84% | 16.2% | -2.87% | 19.4% | 3.86% | -0.952% | 15.3% | 8.24% | 7.94% | 17.1% | -9.96%
O=C(c1ccccn1)N1Cc2nccn2CC(COc2cccnc2)C1 (stereo unspecified) | 0.812% | 13.3% | 0.132% | 2.56% | -0.193% | -54.7% | 4.96% | 20.5% | 4.17% | 15% | -4.96%
CC(C)c1nn(C)c(N(C)C)c1CNCc1cccc(CN(C)C)c1 | -1.46% | 18.4% | -8.3% | 3.17% | -7.94% | 3.6% | 3.81% | 2.21% | 8.37% | 18.5% | -4.8%
O=C(NCCO)C1(Cc2cc(-c3ccc(F)cc3F)no2)CCOCC1 | -2.99% | 12.2% | 14.6% | -1.56% | 0.988% | 1.16% | 15.8% | 23.3% | 0% | 6.49% | -16.7%
Cc1nc2c(c(C)c1CC(=O)NCc1cccc(C#N)c1)c(=O)[nH]n2C | -4.87% | 7.79% | 6.32% | 0.967% | -4.21% | 1.9% | 1.05% | 31.2% | 2.86% | 11.8% | -1.91%
COc1cccc(-c2nccnc2C2CCN(C(C)=O)CC2)c1 | -1.31% | 9.46% | 8.79% | -0.0533% | -0.593% | 1.16% | 15.1% | -0.133% | 3.23% | 14.3% | -14.9%
Cc1cc(C)n(-c2cncc(N3CCN(C(=O)C(C)(C)C)CC3)n2)n1 | -5.22% | 5.41% | 10.4% | -2.19% | -3.71% | -0.833% | 13.3% | 10.5% | 3.96% | 1.22% | -3.42%
COc1ccc(CNC(=O)NCC2CCOC2)c(C(F)(F)F)c1 (stereo unspecified) | -7.19% | 1.39% | -0.168% | 4.9% | -4.37% | -0.442% | 9.3% | 16.2% | 5.26% | 2.56% | -0.725%
CC(C)OCCOCc1cccc(NC(=O)NCCn2ccnc2)c1 | -0.877% | 10.4% | -2.37% | 9.62% | 5.61% | -1.38% | 8.65% | -0.82% | -1.07% | 3.7% | -7.91%
CCCc1nc(CN2CCCC2Cn2cncn2)cs1 (stereo unspecified) | -3.84% | 12.7% | -5.8% | 9.38% | 3.87% | -24.3% | 5.98% | 4.39% | 10.3% | 24.1% | -3.42%
C[S+]([O-])c1nncn1CC(=O)c1ccc(Cl)c(Cl)c1 (stereo unspecified) | -5.28% | 8.11% | -4.71% | 15.3% | 5.57% | 2.73% | 4.38% | -5.62% | -4.3% | 1.24% | -5.11%
CCOCCCn1c(NC(=O)c2ccc(C)nc2)nc2ccccc21 | -10.1% | 7.79% | 10.5% | 3.52% | 2.25% | 0% | 4.56% | -7.49% | 4.85% | 14.6% | 0.139%

Reference: ChEMBL document CHEMBL3988442, “University of Dundee, Small-Polar-MMV Screening Library” (2021)
